# According to the supplement of paper PMC8728848:
# The full list was thinned out, with the strongest signals kept by preference.
# B1: EULS2 M2 (Oryza sativa) (protein)
# chain: MVYCRANPNYAMTARNGAVVLAPANPKDEYQHWIKDMRWSTSIKDEEGYPAFALVNKATGQAIKHSLGQSHPVRLVPYNPEVMDESVLWTESRDVGNGFRCIRMVNNIYLNFDAFHGDKYHGGVRDGTDIVLWKLCEGDSQRWKIQPYYILEQKLISEEDLNSAVDHHHHHH
# Experiments:
# Assay in all cases: glycan array binding signal (z-score within array); higher = stronger binding
# Conditions in all cases: glycan notation: IUPAC condensed, linker removed
# Gal6S(b1-4)GlcNAc6S = molecular target: Gal6S(b1-4)GlcNAc6S
# In short: (§1)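 Arrays were curated from the Consortium for Functional Glycomics database, 3228 in total, and kept only where the protein sequence was available. Binding is expressed as a within-array Z-score. This score was averaged across arrays of the same protein sequence at different concentrations or buffers and across linkers, and negative values can be read as non-binding.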
# [1] = molecular target: GalNAc(b1-3)Gal(a1-6)Gal(b1-4)Glc
# In short: as §1
# GalNAc3S(b1-4)GlcNAc3S = molecular target: GalNAc3S(b1-4)GlcNAc3S
# In short: as §1
# [2] = molecular target: Glc(a1-4)Glc(a1-4)Glc(a1-4)Glc
# In short: as §1
# [3] = molecular target: Glc(a1-6)Glc(a1-6)Glc(a1-6)Glc
# In short: as §1
# GlcA(b1-6)Gal = molecular target: GlcA(b1-6)Gal
# In short: as §1
# GlcNAc(b1-3)Gal = molecular target: GlcNAc(b1-3)Gal
# In short: as §1
# [4] = molecular target: GlcNAc(b1-3)Gal(b1-4)GlcNAc(b1-2)Man(a1-3)[GlcNAc(b1-3)Gal(b1-4)GlcNAc(b1-2)Man(a1-6)]Man(b1-4)GlcNAc(b1-4)GlcNAc
# In short: as §1
# [5] = molecular target: GlcNAc(b1-3)Gal(b1-4)GlcNAc(b1-3)Gal(b1-4)GlcNAc(b1-2)Man(a1-3)[GlcNAc(b1-3)Gal(b1-4)GlcNAc(b1-3)Gal(b1-4)GlcNAc(b1-2)Man(a1-6)]Man(b1-4)GlcNAc(b1-4)GlcNAc
# In short: as §1
# [6] = molecular target: GlcNAc(b1-3)Gal(b1-4)GlcNAc(b1-6)[GlcNAc(b1-3)]Gal(b1-4)GlcNAc
# In short: as §1
# [7] = molecular target: Man(a1-2)Man(a1-2)Man(a1-3)Man
# In short: as §1
# [8] = molecular target: Man(a1-3)[Man(a1-6)]Man(a1-6)[Man(a1-3)]Man
# In short: as §1
# [9] = molecular target: Man(a1-3)[Man(a1-6)]Man(a1-6)[Man(a1-3)]Man(b1-4)GlcNAc(b1-4)GlcNAc
# In short: as §1
# [10] = molecular target: Man(a1-3)[Man(a1-6)]Man(b1-4)GlcNAc(b1-4)[Fuc(a1-6)]GlcNAc
# In short: as §1
# Man(a1-6)Man = molecular target: Man(a1-6)Man
# In short: as §1
# [11] = molecular target: Neu5Ac(a2-3)Gal(b1-3)[Fuc(a1-4)]GlcNAc(b1-3)Gal(b1-3)[Fuc(a1-4)]GlcNAc
# In short: as §1
# [12] = molecular target: Neu5Ac(a2-3)Gal(b1-3)[Fuc(a1-4)]GlcNAc(b1-3)Gal(b1-4)[Fuc(a1-3)]GlcNAc
# In short: as §1
# [13] = molecular target: Neu5Ac(a2-3)Gal(b1-4)GlcNAc(b1-2)Man(a1-3)[Neu5Ac(a2-3)Gal(b1-4)GlcNAc(b1-2)Man(a1-6)]Man(b1-4)GlcNAc(b1-4)[Fuc(a1-6)]GlcNAc
# In short: as §1
# [14] = molecular target: Neu5Ac(a2-3)Gal(b1-4)GlcNAc(b1-3)Gal(b1-4)GlcNAc(b1-3)Gal(b1-4)GlcNAc(b1-2)Man(a1-3)[Neu5Ac(a2-3)Gal(b1-4)GlcNAc(b1-3)Gal(b1-4)GlcNAc(b1-3)Gal(b1-4)GlcNAc(b1-2)Man(a1-6)]GalNAc
# In short: as §1
# [15] = molecular target: Neu5Ac(a2-3)Gal(b1-4)GlcNAc(b1-3)Gal(b1-4)[Fuc(a1-3)]GlcNAc
# In short: as §1
# [16] = molecular target: Neu5Ac(a2-3)Gal6S(b1-4)GlcNAc
# In short: as §1
# [17] = molecular target: Neu5Ac(a2-6)Gal(b1-4)GlcNAc(b1-3)Gal(b1-4)GlcNAc(b1-3)Gal(b1-4)GlcNAc(b1-2)Man(a1-3)[Neu5Ac(a2-6)Gal(b1-4)GlcNAc(b1-3)Gal(b1-4)GlcNAc(b1-3)Gal(b1-4)GlcNAc(b1-2)Man(a1-6)]GalNAc
# In short: as §1
# [18] = molecular target: Neu5Ac(a2-6)Gal(b1-4)GlcNAc(b1-3)Gal(b1-4)[Fuc(a1-3)]GlcNAc(b1-3)Gal(b1-4)[Fuc(a1-3)]GlcNAc
# In short: as §1
# [19] = molecular target: Neu5Ac(a2-6)Gal(b1-4)GlcNAc6S
# In short: as §1
# [20] = molecular target: Neu5Gc(a2-3)Gal(b1-4)GlcNAc(b1-3)Gal(b1-4)GlcNAc(b1-2)Man(a1-3)[Neu5Gc(a2-3)Gal(b1-4)GlcNAc(b1-3)Gal(b1-4)GlcNAc(b1-2)Man(a1-6)]Man(b1-4)GlcNAc(b1-4)GlcNAc
# In short: as §1
binder,measurement,setting,value
B1,glycan array binding signal (z-score),Gal6S(b1-4)GlcNAc6S,2.72
same,glycan array binding signal (z-score),[1],0.855
same,glycan array binding signal (z-score),GalNAc3S(b1-4)GlcNAc3S,0.228
same,glycan array binding signal (z-score),[2],-0.217
same,glycan array binding signal (z-score),[3],-0.066
same,glycan array binding signal (z-score),GlcA(b1-6)Gal,0.412
same,glycan array binding signal (z-score),GlcNAc(b1-3)Gal,-0.404
same,glycan array binding signal (z-score),[4],-0.176
same,glycan array binding signal (z-score),[5],0.163
same,glycan array binding signal (z-score),[6],-0.388
same,glycan array binding signal (z-score),[7],-0.332
same,glycan array binding signal (z-score),[8],7.3
same,glycan array binding signal (z-score),[9],3.29
same,glycan array binding signal (z-score),[10],0.966
same,glycan array binding signal (z-score),Man(a1-6)Man,5.83
same,glycan array binding signal (z-score),[11],0.084
same,glycan array binding signal (z-score),[12],-0.548
same,glycan array binding signal (z-score),[13],-0.323
same,glycan array binding signal (z-score),[14],-0.26
same,glycan array binding signal (z-score),[15],-0.328
same,glycan array binding signal (z-score),[16],-0.449
same,glycan array binding signal (z-score),[17],0.058
same,glycan array binding signal (z-score),[18],-0.268
same,glycan array binding signal (z-score),[19],-0.389
same,glycan array binding signal (z-score),[20],0.09
